Our source for the Potency values is PubChem BioAssay (NCATS).

Inconclusive results are not listed. Entries that show only a call come without a potency. The source made the active and inactive calls. Calls come from the whole dose curve; as a rule, active = well fitted inhibition curve with a large enough effect; inconclusive = small, poorly fitted or top-dose-only effect; inactive = no such curve, though single readings can be large or run the other way.
Potency is the fitted concentration of half-maximal effect.

Protein phosphatase 1D (Homo sapiens), sequence (O15297 whole entry, looked up): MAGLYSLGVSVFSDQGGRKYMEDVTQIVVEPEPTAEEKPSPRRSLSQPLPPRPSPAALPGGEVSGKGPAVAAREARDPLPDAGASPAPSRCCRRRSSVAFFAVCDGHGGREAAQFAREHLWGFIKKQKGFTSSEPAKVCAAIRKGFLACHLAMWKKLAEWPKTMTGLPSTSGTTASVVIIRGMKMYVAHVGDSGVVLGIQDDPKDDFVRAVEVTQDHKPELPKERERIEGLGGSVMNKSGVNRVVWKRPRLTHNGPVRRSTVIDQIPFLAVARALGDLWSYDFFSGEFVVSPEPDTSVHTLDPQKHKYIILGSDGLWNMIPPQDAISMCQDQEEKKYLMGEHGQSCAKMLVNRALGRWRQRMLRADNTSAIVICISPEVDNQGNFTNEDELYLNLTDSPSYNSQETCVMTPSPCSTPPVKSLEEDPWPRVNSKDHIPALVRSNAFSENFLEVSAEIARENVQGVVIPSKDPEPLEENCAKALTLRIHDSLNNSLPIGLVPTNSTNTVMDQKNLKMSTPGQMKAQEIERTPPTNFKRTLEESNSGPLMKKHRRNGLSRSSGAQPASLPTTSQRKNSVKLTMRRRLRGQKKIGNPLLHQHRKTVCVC

This test concerns the target Protein phosphatase 1D (Homo sapiens) (UniProt O15297). The test is described as follows: RapidFire Mass Spectrometry qHTS Assay for Modulators of WT P53-Induced Phosphatase 1 (WIP1) (AID 1347424). Conditions: WIP1 dephosphorylation of phosphopeptide, RapidFire MS; series mostly up to 63 µM. In outline:
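RapidFire MS readout of dephosphorylated VEPPL-S-QETFS product, with 1 uM isotope-labelled peptide standard. Reaction: 10 nM WIP1, 2 uM phosphopeptide substrate, 5 min, room temperature, after 1 h compound preincubation; stopped with 0.5% formic acid.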
Background: Quantitative high-throughput screening tests each substance at several concentrations.
With `C[C@H](N)[C@H](O)c1ccc(O)c(O)c1`, the Potency was 2000 nM (active).
Turning to `Clc1ccc(CSC(Cn2ccnc2)c2ccc(Cl)cc2Cl)cc1` (centres undefined), the Potency result is “inactive”.
With `c1ccc2c(c1)Sc1ccccc1N2CC1CN2CCC1CC2` (centres undefined) the entry was “inactive”; with `CCOP(=S)(OCC)O/N=C(\C#N)c1ccccc1`, “inactive”.
Under `CC[C@]1(O)CC[C@H]2[C@@H]3CCC4=CCCC[C@@H]4[C@H]3CC[C@@]21C` stands “inactive”; under `C[C@]12Cc3nonc3C[C@@H]1CC[C@@H]1[C@@H]2CC[C@@]2(C)[C@H]1CC[C@]2(C)O`, “inactive”.
Take `CCCCCCCCCCCC[N+](C)(C)CCOc1ccccc1`: the Potency entry is “inactive”.
As to `COc1ccc2c3c1O[C@H]1[C@@H](O)C=C[C@H]4[C@@H](C2)N(C)CC[C@@]341`, the Potency entry was “inactive”.
With `C#C[C@]1(O)C=C[C@H]2[C@@H]3CCC4=CC(=O)CC[C@@H]4[C@H]3CC[C@@]21CC` the entry was “inactive”.
